Unmarked numbers belong to inactive results. Calls of active or inactive are those of the source. Cut-off read from the data, not from the text of the source, unless noted: active = inhibition above about 33%; inactive = the rest.
What was measured:
[1] = StAR promoter reporter inhibitors, counter-screen for LRH-1 inverse agonist project, cell-based, luminescence, high throughput (AID 651611; in the data active = inhibition above about 28%); settings: StAR promoter luciferase reporter counterscreen, at 3.6 µM, hits give high values
[2] = target: Nuclear receptor subfamily 5 group A member 2 (Homo sapiens) (UniProt O00482); experiment: NR5A2 activity suppression in reporter cells – cell-based, luminescence, confirmation (AID 651613; in the data active = inhibition above about 42%;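 note: HEK293T cells co-transfected with LRH-1 and StAR promoter luciferase reporter; 0% = vehicle wells and 100% = parental cells lacking receptor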); settings: cell-based LRH-1 luciferase reporter, inverse agonism; at 3.6 µM; hits give high values
Chain of Nuclear receptor subfamily 5 group A member 2 (Homo sapiens) (O00482 whole entry, looked up): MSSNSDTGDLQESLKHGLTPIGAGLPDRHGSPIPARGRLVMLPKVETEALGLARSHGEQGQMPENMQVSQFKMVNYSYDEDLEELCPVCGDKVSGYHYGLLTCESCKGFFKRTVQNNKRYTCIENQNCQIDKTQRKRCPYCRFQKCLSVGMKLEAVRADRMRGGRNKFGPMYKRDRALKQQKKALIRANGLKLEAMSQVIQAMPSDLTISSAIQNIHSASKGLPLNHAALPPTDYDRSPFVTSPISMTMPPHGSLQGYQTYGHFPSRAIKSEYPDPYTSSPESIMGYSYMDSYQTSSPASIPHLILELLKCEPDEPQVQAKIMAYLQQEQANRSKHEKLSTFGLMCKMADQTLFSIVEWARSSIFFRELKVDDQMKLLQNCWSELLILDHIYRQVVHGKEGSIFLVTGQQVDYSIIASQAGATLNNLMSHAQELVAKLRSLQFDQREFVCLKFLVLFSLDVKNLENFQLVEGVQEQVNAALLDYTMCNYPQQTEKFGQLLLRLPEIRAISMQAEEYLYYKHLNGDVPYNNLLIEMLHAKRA

[3] = target: Steroidogenic factor 1 (Homo sapiens) (UniProt Q13285); experiment: inverse agonism at SF1 nuclear receptor – cell-based, luminescence, high throughput, counter-screen for LRH-1 inverse agonist project (AID 651614; in the data active = inhibition above about 44%;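 note: cells cotransfected with StAR promoter reporter and SF1 expression vector; 0% = vehicle on cells with receptor and 100% = vehicle on cells lacking receptor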); settings: cell-based SF1 luciferase reporter, at 3.6 µM, hits give high values
Chain of Steroidogenic factor 1 (Homo sapiens) (Q13285 whole entry, looked up, the tested form may be a part): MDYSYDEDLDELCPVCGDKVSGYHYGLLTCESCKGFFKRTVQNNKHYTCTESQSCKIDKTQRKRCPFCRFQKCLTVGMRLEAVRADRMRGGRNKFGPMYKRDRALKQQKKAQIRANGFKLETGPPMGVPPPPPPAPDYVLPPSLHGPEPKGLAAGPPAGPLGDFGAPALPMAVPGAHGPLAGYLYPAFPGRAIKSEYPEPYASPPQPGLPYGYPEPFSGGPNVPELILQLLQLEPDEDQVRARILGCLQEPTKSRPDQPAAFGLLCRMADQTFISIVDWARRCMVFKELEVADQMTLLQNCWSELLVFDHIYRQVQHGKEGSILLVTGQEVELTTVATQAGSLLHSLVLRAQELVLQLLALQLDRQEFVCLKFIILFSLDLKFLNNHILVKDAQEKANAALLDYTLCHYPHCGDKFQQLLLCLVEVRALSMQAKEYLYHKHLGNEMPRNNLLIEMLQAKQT

[4] = compounds suppressing VP16-driven luciferase signal – cell-based, luminescence, high throughput, counter-screen for LRH-1 inverse agonist project (AID 651615); settings: Gal4-VP16 luciferase reporter cells, at 3.6 µM, hits give high values

## CCOC(=O)c1c2c(n(Cc3ccccc3)c1C)C(=O)C(=O)c1ccccc1-2
[1]
  inhibition: 48.7% (active)
[2]
  inhibition: 60.6% (active)
[3]
  inhibition: 71.6% (active)
[4]
  inhibition: 54.6% (active)

## CC(=O)Nc1cc(-c2ccc(S(C)(=O)=O)cc2)cn2c(-c3ccc(F)c(Cl)c3)cnc12
[1]
  inhibition: 12.9%
[2]
  inhibition: 61.1% (active)
[3]
  inhibition: 51.7% (active)
[4]
  inhibition: 3.98%

## Cc1cc(S(=O)(=O)NCc2ccncc2)c(C)cc1Br
[1]
  inhibition: -10.6%
[2]
  inhibition: 39%
[3]
  inhibition: 38.6%
[4]
  inhibition: 41.4% (active)

## O=[N+]([O-])c1ccc(COc2cccc(CNc3ccc(Br)cc3)c2)cc1
[1]
  inhibition: 3.67%
[2]
  inhibition: 48.8% (active)
[3]
  inhibition: 37.4%
[4]
  inhibition: -6.59%

## O=C(COc1ccc2c3c(c(=O)oc2c1)CCC3)NCc1ccncc1
[1]
  inhibition: 0.83%
[2]
  inhibition: 50% (active)
[3]
  inhibition: 41.4%
[4]
  inhibition: -2.51%

## COc1ccc(C(=O)OCC(=O)Nc2ccc(N3CCOCC3)cc2)cc1OC
[1]
  inhibition: 10.1%
[2]
  inhibition: 52.8% (active)
[3]
  inhibition: 51.7% (active)
[4]
  inhibition: -1.85%

## CCOc1ccc(NC(=O)CN2C(=O)NC(C)(c3ccc(OC(F)F)cc3)C2=O)cc1 (stereo not drawn)
[1]
  inhibition: 18.8%
[2]
  inhibition: 62.6% (active)
[3]
  inhibition: 59.2% (active)
[4]
  inhibition: -30.5%

## NC(=S)N/N=C/c1ccc([N+](=O)[O-])cc1
[1]
  inhibition: 6.27%
[2]
  inhibition: 42.7% (active)
[3]
  inhibition: 39.8%
[4]
  inhibition: -3.22%

## CN(C)S(=O)(=O)c1cccc(CSCc2cccc(S(=O)(=O)N(C)C)c2)c1
[1]
  inhibition: 7.72%
[2]
  inhibition: 59% (active)
[3]
  inhibition: 38.9%
[4]
  inhibition: 46.1% (active)

## CC(C)Cn1c(N)c(C(=O)NCC2CCCO2)c2nc3ccccc3nc21 (stereo not drawn)
[1]
  inhibition: 23.3%
[2]
  inhibition: 42.8% (active)
[3]
  inhibition: 37.3%
[4]
  inhibition: 1.28%

## CN(C)c1ccc(NC(=O)CSc2nnc(-c3ccco3)c(-c3ccco3)n2)cc1
[1]
  inhibition: 14.1%
[2]
  inhibition: 54.9% (active)
[3]
  inhibition: 47.8% (active)
[4]
  inhibition: -2.61%

## COc1cccc(C(=O)N/N=C2/SCC(=O)N2CCc2ccc(OC)c(OC)c2)c1
[1]
  inhibition: 10.8%
[2]
  inhibition: 31.3%
[3]
  inhibition: 36.8%
[4]
  inhibition: -5.38%

## COc1ccc(NC(=O)C2=CC(c3ccc(OC)c(OC)c3)=NS(=O)(=O)N2C)cc1
[1]
  inhibition: 1.44%
[2]
  inhibition: 56.3% (active)
[3]
  inhibition: 49.4% (active)
[4]
  inhibition: 18.4%

## O=C(c1ccco1)N1CCCC(N2CCN(c3cccc(C(F)(F)F)c3)CC2)C1 (stereo not drawn)
[1]
  inhibition: -1.93%
[2]
  inhibition: 51% (active)
[3]
  inhibition: 47.7% (active)
[4]
  inhibition: 11.1%

## Clc1ccc2c(c1)-c1ccccc1C1=NCCN12
[1]
  inhibition: 51.8% (active)
[2]
  inhibition: 90.7% (active)
[3]
  inhibition: 70.4% (active)
[4]
  inhibition: 64.1% (active)

## Nc1nc2ccc(Cl)cc2cc1C(=O)NCc1ccc(Oc2ccccc2)cc1
[1]
  inhibition: 14.7%
[2]
  inhibition: 54.2% (active)
[3]
  inhibition: 51.1% (active)
[4]
  inhibition: 45.7% (active)

## O=C(COC(=O)c1ccc(Br)o1)Nc1ccc2c(c1)OCCO2
[1]
  inhibition: 22%
[2]
  inhibition: 59.4% (active)
[3]
  inhibition: 63.1% (active)
[4]
  inhibition: 1.94%

## Cc1c(C#N)c(O)n(CCO)c(=O)c1N=Nc1ccccc1
[1]
  inhibition: 13.4%
[2]
  inhibition: 44.4% (active)
[3]
  inhibition: 41.7%
[4]
  inhibition: 6.91%

## CC(O)(c1cccc(F)c1)c1nc(-c2ccc(S(C)(=O)=O)cc2)cs1 (stereo not drawn)
[1]
  inhibition: 2.43%
[2]
  inhibition: 48.7% (active)
[3]
  inhibition: 44.9% (active)
[4]
  inhibition: -6.85%

## CCCCCCCCn1c2c(c(=N)c3ccccc31)CCC2
[1]
  inhibition: 78.5% (active)
[2]
  inhibition: 110% (active)
[3]
  inhibition: 92.8% (active)
[4]
  inhibition: 92.1% (active)

## Cc1ccc(NC(=O)Cc2nnc(SCC(=O)Nc3ccc(N4CCOCC4)cc3)n2C)cc1
[1]
  inhibition: 6.95%
[2]
  inhibition: 59.7% (active)
[3]
  inhibition: 51.9% (active)
[4]
  inhibition: 12%

## CC1(C)Cc2ccccc2/C(=C/C(=O)c2ccccc2)N1
[1]
  inhibition: 0.1%
[2]
  inhibition: 39%
[3]
  inhibition: 36.2%
[4]
  inhibition: 15.6%

## CCN(CC)c1nc(C)c(C(C)=O)cc1C#N
[1]
  inhibition: 1.34%
[2]
  inhibition: 32.7%
[3]
  inhibition: 57% (active)
[4]
  inhibition: 12%

## O=C1C=C(N2CCCCCC2)C2(CCCCC2)O1
[1]
  inhibition: 4.6%
[2]
  inhibition: 58.5% (active)
[3]
  inhibition: 55% (active)
[4]
  inhibition: -9.31%

## COc1ccc(CCNC(=O)CN2C(=O)NC3(CCCCC3C)C2=O)cc1 (stereo not drawn)
[1]
  inhibition: 3.33%
[2]
  inhibition: 66.3% (active)
[3]
  inhibition: 66.7% (active)
[4]
  inhibition: -17%

## CCc1cc(=O)oc2c(C)c(OCC(=O)NC3CC(C)(C)NC(C)(C)C3)ccc12
[1]
  inhibition: 4.17%
[2]
  inhibition: 56.7% (active)
[3]
  inhibition: 56.1% (active)
[4]
  inhibition: 3.79%

## CCOc1ccc(CCNC(=O)COC(=O)Cc2c[nH]c3ccccc23)cc1OCC
[1]
  inhibition: 9.43%
[2]
  inhibition: 56.5% (active)
[3]
  inhibition: 56.3% (active)
[4]
  inhibition: -0.69%

## COc1ccc(C(NC(=O)C(C)C)c2ccc3cccnc3c2O)cc1 (stereo not drawn)
[1]
  inhibition: 84.5% (active)
[2]
  inhibition: 103% (active)
[3]
  inhibition: 91.8% (active)
[4]
  inhibition: 87.7% (active)

## OCC1OC(n2cnc3c(/C=C(\O)c4ccccc4)ncnc32)C(O)C1O (stereo not drawn)
[1]
  inhibition: -32.8%
[2]
  inhibition: -13.9%
[3]
  inhibition: -0.35%
[4]
  inhibition: -27.3%

## Cc1nc2ccccc2n1/N=C/c1ccc([N+](=O)[O-])s1
[1]
  inhibition: 20.9%
[2]
  inhibition: 68.2% (active)
[3]
  inhibition: 71.4% (active)
[4]
  inhibition: 29.6%

## COCCNc1ncnc2c1ncn2[C@H]1CN(CCc2ccccc2)C[C@@H](CO)O1
[1]
  inhibition: 9.96%
[2]
  inhibition: 28.4%
[3]
  inhibition: 24.9%
[4]
  inhibition: 3.57%

## Cc1cc2oc(=O)cc(-c3ccccc3)c2c(C)c1-c1ccc(CO)cc1
[1]
  inhibition: 10.8%
[2]
  inhibition: 71.5% (active)
[3]
  inhibition: 63.6% (active)
[4]
  inhibition: 16.8%

## CCOc1ccc(CCNC(=O)COC(=O)c2ccc(OC)c(OC)c2OC)cc1OCC
[1]
  inhibition: 11.7%
[2]
  inhibition: 53.8% (active)
[3]
  inhibition: 55.5% (active)
[4]
  inhibition: -6.44%

## Cc1ccc(NC(=O)CSc2nc3[nH]c(=O)cc(O)c3s2)c(Br)c1
[1]
  inhibition: 5.79%
[2]
  inhibition: 56.3% (active)
[3]
  inhibition: 46.5% (active)
[4]
  inhibition: -1.62%

## CCNc1nc(-c2sc(NC(=O)C(C)(C)C)nc2C)c(-n2cc(-c3ccccc3)nn2)s1
[1]
  inhibition: 60.9% (active)
[2]
  inhibition: 27.6%
[3]
  inhibition: 41.4%
[4]
  inhibition: 35.7% (active)

## COC(=O)c1ccc(NC(=O)CSc2nncn2-c2cccnc2)cc1
[1]
  inhibition: -6.12%
[2]
  inhibition: 44.6% (active)
[3]
  inhibition: 34.3%
[4]
  inhibition: 0.63%

## CC(/C=C(\NC(=O)c1ccccc1)C(=O)N=Nc1c(O)[nH]c2ccc(C)cc12)=C\c1ccccc1
[1]
  inhibition: 34.2% (active)
[2]
  inhibition: 31.7%
[3]
  inhibition: 30.2%
[4]
  inhibition: 14.1%

## Cc1c(C#N)c(O)n(CCO)c(=O)c1N=Nc1ccc2c(c1)COC2=O
[1]
  inhibition: 17.9%
[2]
  inhibition: 39.5%
[3]
  inhibition: 52.1% (active)
[4]
  inhibition: -1%

## CCOc1ccc(C(C)=O)cc1COC(=O)c1cc([N+](=O)[O-])ccc1N1CCOCC1
[1]
  inhibition: 15.1%
[2]
  inhibition: 58.2% (active)
[3]
  inhibition: 55.5% (active)
[4]
  inhibition: 7.41%

## Cc1ccc(-n2nc(C)c(NC(=O)CCl)c2C)cc1
[1]
  inhibition: 35.8% (active)
[2]
  inhibition: 47% (active)
[3]
  inhibition: 57.2% (active)
[4]
  inhibition: -120%

## CCn1c(=O)[nH]c(=O)c2c(N)c(C(=O)c3cc(F)ccc3F)sc21
[1]
  inhibition: 10.4%
[2]
  inhibition: 59.5% (active)
[3]
  inhibition: 54.2% (active)
[4]
  inhibition: 10.3%

## CCN(CC)C1=CC(=O)OC12CCCCC2
[1]
  inhibition: 2.42%
[2]
  inhibition: 51.2% (active)
[3]
  inhibition: 48.7% (active)
[4]
  inhibition: -9.57%

## O=C(c1ccc(=O)n(Cc2ccccc2)n1)N1CCN(C/C=C/c2ccccc2)CC1
[1]
  inhibition: 2.26%
[2]
  inhibition: 52.9% (active)
[3]
  inhibition: 28%
[4]
  inhibition: 5.07%

## CCCCc1c(O)nc(SCC(=O)Nc2ccc(OC)cc2)n(-c2ccc(C)c(C)c2)c1=O
[1]
  inhibition: 24%
[2]
  inhibition: 60% (active)
[3]
  inhibition: 51% (active)
[4]
  inhibition: -5.8%

## CC(=O)Oc1ccc2oc(=O)c3c(c2c1)CCCN3C(=O)CN1CCN(c2ncccn2)CC1
[1]
  inhibition: 12.8%
[2]
  inhibition: 58% (active)
[3]
  inhibition: 66.4% (active)
[4]
  inhibition: -13.8%

## COc1cc2nc(/C=C/c3cc(OC)c(OC)c(OC)c3)sc2cc1SC
[1]
  inhibition: 35.7% (active)
[2]
  inhibition: 45.1% (active)
[3]
  inhibition: 58.6% (active)
[4]
  inhibition: -2.8%

## CC(C(=O)N1CCCc2c1c(=O)oc1ccc(O)cc21)N1CCc2ccccc2C1 (stereo not drawn)
[1]
  inhibition: 3.35%
[2]
  inhibition: 48.5% (active)
[3]
  inhibition: 32.4%
[4]
  inhibition: -3.51%

## Cn1c(SCC(=O)Nc2ccc3nc(SCC(=O)NC4CC4)sc3c2)nnc1-c1ccccc1
[1]
  inhibition: 12.3%
[2]
  inhibition: 59.7% (active)
[3]
  inhibition: 61.5% (active)
[4]
  inhibition: 2.96%

## C/C(=N\NC(N)=S)c1ccc(Cl)s1
[1]
  inhibition: 16.8%
[2]
  inhibition: 55.8% (active)
[3]
  inhibition: 35.5%
[4]
  inhibition: 21.2%

## COc1cc(CNc2ccc(CNc3ncn[nH]3)cc2)ccc1OCC(=O)NC(C)(C)C
[1]
  inhibition: -5.1%
[2]
  inhibition: 14.1%
[3]
  inhibition: -3.26%
[4]
  inhibition: 15.7%

## Cc1ccc(NC(=O)COC(=O)CCC2CCCC2)c(Br)c1
[1]
  inhibition: 5.75%
[2]
  inhibition: 40.9%
[3]
  inhibition: 46.2% (active)
[4]
  inhibition: -5.49%

## COc1ccc(OC)c(CCNC(=O)C(C)n2nc(C)c3c(C)n(-c4ccc(C)cc4)nc3c2=O)c1 (stereo not drawn)
[1]
  inhibition: 15.2%
[2]
  inhibition: 64% (active)
[3]
  inhibition: 55.6% (active)
[4]
  inhibition: 51.2% (active)
